Data published in PubChem BioAssay (NCATS).
Values joined by “and” are separate entries in the source; they are usually repeats but may differ in a detail not shown here. Equal values may be shown once. Results filed as inconclusive are left out. Where a call stands in place of a potency, no number is given. Active and inactive are the calls of the source. Unless noted, the call rests on the fitted dose curve.

What was measured:
[1] = biological target: Bile acid receptor (Homo sapiens) (UniProt Q96RI1); experiment: qHTS assay for small molecule antagonists of farnesoid X receptor signaling (AID 588526)
In short: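 Antagonist mode: titrated compounds tested against chenodeoxycholic acid stimulation (normalized to 50 uM CDCA and DMSO) in GeneBLAzer HEK293T cells for 16 h. Beta-lactamase read by CCF4 fluorescence; IC50 from Hill fits.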

[2] = qHTS assay for small molecule antagonists of peroxisome proliferator-activated receptor delta signaling (AID 588535; active means well fitted inhibition curve with a large enough effect in the signal ratio, with a control signal flat, not every such curve was filed as active; the % refers to the signal ratio;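 on max response: cells co-treated with a PPAR-delta agonist as stimulator during compound exposure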); conditions: HEK293T PPARd-UAS-bla, beta-lactamase FRET ratio, 18 h; 460 nm channel
In short: (§1)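 Antagonist-mode beta-lactamase reporter (GeneBLAzer PPAR-delta-UAS-bla) in HEK293T cells, 2% charcoal/dextran FBS, 4000 cells/well. Compound titrations, 18 h at 37 C; CCF4 ratio read, IC50 and efficacy from Hill fits.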

[3] = biological target: Peroxisome proliferator-activated receptor delta (Homo sapiens) (UniProt Q03181); experiment: as above
In short: as §1

[4] = biological target: Peroxisome proliferator-activated receptor gamma (Homo sapiens) (UniProt P37231); experiment: qHTS assay for small molecule agonists of peroxisome proliferator-activated receptor gamma signaling (AID 588536; active means well fitted curve in the direction sought with a large enough effect in the signal ratio, with a control signal flat, not every such curve was filed as active; the % refers to the signal ratio)
In short: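 GeneBLAzer PPAR-gamma-UAS-bla HEK293 cells in 1% charcoal/dextran-treated FBS medium were treated 16 h at 37 C with compounds. Beta-lactamase activity was read by CCF4 ratio (460/530 nm). Response was normalized to 2 uM rosiglitazone (100%) and DMSO, then Hill-fitted for EC50 and efficacy.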

[5] = biological target: Peroxisome proliferator-activated receptor gamma (Homo sapiens) (UniProt P37231); experiment: qHTS assay for small molecule antagonists of peroxisome proliferator-activated receptor gamma signaling (AID 588537; active means well fitted inhibition curve with a large enough effect in the signal ratio, with a control signal flat, not every such curve was filed as active; the % refers to the signal ratio; further: potency means the concentration at half of the fitted maximal effect)
In short: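 PPARγ-UAS-bla HEK293 cells (3000/well) in 1% charcoal/dextran-stripped FBS are treated with compound, then stimulated with 50 nM rosiglitazone for 16 h at 37 °C. Read-out is CCF4 β-lactamase fluorescence after 2 h at RT. IC50 comes from Hill fits normalised to rosiglitazone and DMSO.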

[6] = biological target: Vitamin D3 receptor (Homo sapiens) (UniProt P11473); experiment: qHTS assay for small molecule antagonists of vitamin D receptor signaling (AID 588541);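 further: receptor activated by calcitriol during compound treatment; series mostly up to about 77 µM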
In short: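 VDR-UAS-bla HEK293T cells in 2% charcoal-stripped FBS were stimulated with 1-alpha,25-dihydroxyvitamin D3 (3 nM final) plus compound for 16 h at 37 C. The beta-lactamase CCF4 readout was normalized to 50 nM agonist and DMSO, and Hill fits gave IC50.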

[7] = biological target: Vitamin D3 receptor (Homo sapiens) (UniProt P11473); experiment: qHTS assay for small molecule agonists of vitamin D receptor signaling (AID 588543)
In short: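 Measured: β-lactamase reporter activity (CCF4, 405 nm excitation, 460/530 nm emission) in HEK293T VDR-UAS-bla cells after 16 h compound exposure at 37 °C. Normalization against 50 nM 1α,25-dihydroxyvitamin D3 and DMSO; Hill-fit EC50.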

[8] = qHTS assay for small molecule agonists of retinoid X receptor alpha signaling (AID 588544); conditions: HEK293T RXRa-UAS-bla, beta-lactamase reporter, 18 h; 530 nm emission
[9] = biological target: Retinoic acid receptor RXR-alpha (Homo sapiens) (UniProt P19793); experiment: as above
[10] = biological target: Thyroid hormone receptor beta (Homo sapiens) (UniProt P10828); experiment: qHTS assay for small molecule agonists of thyroid hormone receptor beta signaling (AID 588545)
In short: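 HEK 293 TR-UAS-bla; agonist mode; 18 hrs, 37 C; CCF4, ex 405/em 460 and 530 nm; norm. T3 10 nM = 100%, DMSO = 0%; Hill fit → EC50, efficacy.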

[11] = qHTS assay for small molecule antagonists of retinoid X receptor alpha signaling (AID 588546; active means well fitted inhibition curve with a large enough effect in the signal ratio, with a control signal flat, not every such curve was filed as active; the % refers to the signal ratio; further: potency means the concentration at half of the fitted maximal effect;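 on max response: cells stimulated with 9-cis-retinoic acid as agonist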); conditions: HEK293T RXRa-UAS-bla, beta-lactamase ratio, antagonist mode; measured here: W530 green channel, cytotoxicity proxy
In short: (§2)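 Beta-lactamase reporter inhibition, read as CCF4 fluorescence ratio (ex 405, em 460/530 nm) after 2 h at RT. HEK293T UAS-bla cells, 2500/well, were stimulated with 9-cis-RA at 500 or 100 nM final alongside test compound for 18 h at 37 C.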

[12] = biological target: Retinoic acid receptor RXR-alpha (Homo sapiens) (UniProt P19793); experiment: as above; conditions: HEK293T RXRa-UAS-bla, beta-lactamase ratio, antagonist mode
In short: as §2

[13] = biological target: Thyroid hormone receptor beta (Homo sapiens) (UniProt P10828); experiment: qHTS assay for small molecule antagonists of thyroid hormone receptor beta signaling (AID 588547; active means well fitted inhibition curve with a large enough effect in the signal ratio, with a control signal flat, not every such curve was filed as active; the % refers to the signal ratio;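 further: cells stimulated with 0.4 nM T3 agonist during compound exposure; series mostly up to about 77 µM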); conditions: TR-UAS-bla HEK293, beta-lactamase ratio, antagonist mode, 18 h
In short: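 TR-UAS-bla GripTite HEK293 cells in 2% charcoal/dextran FBS medium; compounds 0.59 nM to 92 uM with T3 at 0.4nM final, 18 h at 37 C. Beta-lactamase read by CCF4 fluorescence (460/530 nm); Hill fits gave IC50 and efficacy.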

[14] = biological target: Luciferin 4-monooxygenase (Photinus pyralis) (UniProt P08659); experiment: Biochemical firefly luciferase enzyme assay for NPC (AID 624030; active means well fitted curve in the direction sought with a large enough effect; an effect the other way counts as inactive or inconclusive;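 further: purified P. pyralis luciferase at 10 nM with luciferin and ATP substrate; series mostly up to about 59 µM; nearly all actives have a fitted effect of over 70% in size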)
In short: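 Purified P. pyralis luciferase at 10 nM in 50 mM Tris Acetate (final), luminescence read within 5 minutes of enzyme addition to compounds. Activity normalised to PTC124 versus DMSO; concentration-response curves classed by r2, magnitude and activity.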

[15] = S16 Schwann cell viability assay (CellTiter-Glo assay) (AID 624031; active means well fitted curve in the direction sought with a large enough effect; an effect the other way counts as inactive or inconclusive;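 further: native untransfected S16 rat Schwann cells; cellular ATP luminescence as a viability measure; series mostly up to about 58 µM; nearly all actives have a fitted effect of over 70% in size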)
In short: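 Parental S16 cells, 24 h compound, 37 °C. ATP-luminescence viability; DMSO = 0% activity, empty wells as reference; curves classified by fit quality and efficacy.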

[16] = biological target: Glucocorticoid receptor (Homo sapiens) (UniProt P04150); experiment: qHTS assay for small molecule agonists of glucocorticoid receptor signaling (AID 588532; active means well fitted curve in the direction sought with a large enough effect in the signal ratio, with a control signal flat; the % refers to the signal ratio); conditions: HeLa MMTV-bla, beta-lactamase ratio, agonist, 18 h; stronger effect = higher value; percent of dexamethasone control, DMSO zero
In short: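 Cells were plated and rested 3-5 h at 37 C, compounds were added in titration and incubated 18 h, then CCF4 substrate was loaded for 2 h at RT before reading blue/green fluorescence. EC50 came from Hill-equation fitting.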

[17] = biological target: Voltage-gated inwardly rectifying potassium channel KCNH2 (Homo sapiens) (UniProt Q12809); experiment: qHTS Assay for Small Molecule Inhibitors of the Human hERG Channel Activity (AID 588834; active means well fitted curve in the direction sought with a large enough effect; an effect the other way counts as inactive or inconclusive;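 further: top concentration of the series differs between compounds; lower thallium flux fluorescence means stronger hERG block; nearly all actives have a fitted effect of over 50% in size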)
In short: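 Blockade is seen as reduced FluxOR thallium-flux fluorescence in U2OS cells expressing hERG from a BacMam construct, in Opti-MEM with 2% FCS. Concentration-response data fitted to the Hill equation for AC50.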

[18] = biological target: Androgen receptor (Homo sapiens) (UniProt P10275); experiment: qHTS assay for small molecule agonists of androgen receptor signaling (AID 588515; active means well fitted curve in the direction sought with a large enough effect in the signal ratio, with a control signal flat; the % refers to the signal ratio); conditions: AR-UAS-bla HEK293, beta-lactamase ratio, agonist 16 h; stronger effect = higher value
In short: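 EC50 and efficacy came from Hill fits of titrations (up to 92 uM) normalized to 30 nM R1881 as 100% and DMSO as 0%. Compound exposure was 16 h at 37 C on AR-UAS-bla HEK293 cells, with a 405/460/530 nm CCF4 fluorescence read.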

[19] = biological target: Glucocorticoid receptor (Homo sapiens) (UniProt P04150); experiment: qHTS assay for small molecule antagonists of glucocorticoid receptor signaling (AID 588533; active means well fitted inhibition curve with a large enough effect in the signal ratio, with a control signal flat, not every such curve was filed as active; the % refers to the signal ratio; further: potency means the concentration at half of the fitted maximal effect)
In short: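 Antagonist-mode qHTS: compound titrations added to GRE-bla HeLa cells, then dexamethasone 2 nM final; 18 h, 37 C. CCF4 FRET fluorescence normalized to dexamethasone and DMSO; IC50 from Hill fit.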

Glucocorticoid receptor (Homo sapiens), sequence (P04150 whole entry, looked up): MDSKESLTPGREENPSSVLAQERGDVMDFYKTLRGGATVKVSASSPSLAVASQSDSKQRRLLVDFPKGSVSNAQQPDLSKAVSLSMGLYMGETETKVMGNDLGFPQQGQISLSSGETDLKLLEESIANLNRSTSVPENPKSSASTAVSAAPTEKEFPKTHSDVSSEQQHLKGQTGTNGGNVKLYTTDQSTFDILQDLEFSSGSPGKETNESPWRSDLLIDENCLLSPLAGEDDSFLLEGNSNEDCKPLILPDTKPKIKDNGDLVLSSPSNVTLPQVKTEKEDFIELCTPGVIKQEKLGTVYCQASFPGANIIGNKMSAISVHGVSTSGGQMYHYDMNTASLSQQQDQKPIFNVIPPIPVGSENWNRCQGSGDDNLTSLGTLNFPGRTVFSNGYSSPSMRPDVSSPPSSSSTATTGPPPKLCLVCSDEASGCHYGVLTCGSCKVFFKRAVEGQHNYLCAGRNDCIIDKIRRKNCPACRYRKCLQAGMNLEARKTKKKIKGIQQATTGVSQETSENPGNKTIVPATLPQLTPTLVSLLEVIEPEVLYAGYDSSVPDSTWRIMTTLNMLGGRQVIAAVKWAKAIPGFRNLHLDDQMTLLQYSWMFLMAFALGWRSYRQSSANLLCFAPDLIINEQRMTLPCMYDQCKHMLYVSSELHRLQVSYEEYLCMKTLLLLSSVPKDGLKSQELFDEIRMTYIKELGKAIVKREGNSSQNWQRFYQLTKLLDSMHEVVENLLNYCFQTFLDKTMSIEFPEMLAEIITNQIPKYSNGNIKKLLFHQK
Voltage-gated inwardly rectifying potassium channel KCNH2 (Homo sapiens), sequence (Q12809 whole entry, looked up): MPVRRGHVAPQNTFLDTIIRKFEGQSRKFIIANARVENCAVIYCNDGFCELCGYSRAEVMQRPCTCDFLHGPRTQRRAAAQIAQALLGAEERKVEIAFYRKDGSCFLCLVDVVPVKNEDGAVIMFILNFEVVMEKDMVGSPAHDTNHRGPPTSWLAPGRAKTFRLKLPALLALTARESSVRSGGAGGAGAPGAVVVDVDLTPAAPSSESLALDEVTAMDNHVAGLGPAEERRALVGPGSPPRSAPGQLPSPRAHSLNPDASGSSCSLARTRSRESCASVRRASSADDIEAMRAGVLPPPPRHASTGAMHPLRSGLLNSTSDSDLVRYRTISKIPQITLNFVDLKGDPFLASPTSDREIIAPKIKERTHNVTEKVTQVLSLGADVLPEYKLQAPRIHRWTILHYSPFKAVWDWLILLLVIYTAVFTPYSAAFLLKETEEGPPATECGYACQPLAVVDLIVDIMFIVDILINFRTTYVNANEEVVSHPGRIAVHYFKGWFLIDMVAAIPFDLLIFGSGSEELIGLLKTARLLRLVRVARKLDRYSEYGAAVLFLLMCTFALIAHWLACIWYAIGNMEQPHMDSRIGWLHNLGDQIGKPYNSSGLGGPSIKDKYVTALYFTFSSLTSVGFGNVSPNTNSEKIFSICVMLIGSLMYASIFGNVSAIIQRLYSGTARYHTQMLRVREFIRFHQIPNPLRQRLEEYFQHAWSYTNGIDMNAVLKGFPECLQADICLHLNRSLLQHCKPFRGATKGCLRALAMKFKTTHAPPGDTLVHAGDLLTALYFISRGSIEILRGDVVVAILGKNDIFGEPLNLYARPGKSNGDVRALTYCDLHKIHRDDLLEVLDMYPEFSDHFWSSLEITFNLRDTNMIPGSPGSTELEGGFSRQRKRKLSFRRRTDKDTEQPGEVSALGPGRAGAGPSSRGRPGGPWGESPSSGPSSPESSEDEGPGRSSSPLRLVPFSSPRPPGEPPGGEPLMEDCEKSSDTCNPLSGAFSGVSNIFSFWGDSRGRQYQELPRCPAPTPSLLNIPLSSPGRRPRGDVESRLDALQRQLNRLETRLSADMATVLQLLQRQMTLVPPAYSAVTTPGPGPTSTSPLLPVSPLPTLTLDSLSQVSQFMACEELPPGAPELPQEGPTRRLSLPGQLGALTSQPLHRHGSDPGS
Peroxisome proliferator-activated receptor delta (Homo sapiens), sequence (Q03181 whole entry, looked up): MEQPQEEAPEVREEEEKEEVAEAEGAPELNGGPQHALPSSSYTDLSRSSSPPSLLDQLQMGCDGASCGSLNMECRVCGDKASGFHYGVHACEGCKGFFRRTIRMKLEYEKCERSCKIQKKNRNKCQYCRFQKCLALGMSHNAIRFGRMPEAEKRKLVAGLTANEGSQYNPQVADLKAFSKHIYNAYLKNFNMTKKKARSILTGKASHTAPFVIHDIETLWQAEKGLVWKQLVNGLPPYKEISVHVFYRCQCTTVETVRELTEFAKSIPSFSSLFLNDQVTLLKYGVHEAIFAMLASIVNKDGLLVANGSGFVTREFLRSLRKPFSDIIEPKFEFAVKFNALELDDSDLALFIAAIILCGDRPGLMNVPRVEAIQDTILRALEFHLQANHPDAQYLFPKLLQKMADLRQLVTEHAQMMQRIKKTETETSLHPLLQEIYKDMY
Peroxisome proliferator-activated receptor gamma (Homo sapiens), sequence (P37231 whole entry, looked up): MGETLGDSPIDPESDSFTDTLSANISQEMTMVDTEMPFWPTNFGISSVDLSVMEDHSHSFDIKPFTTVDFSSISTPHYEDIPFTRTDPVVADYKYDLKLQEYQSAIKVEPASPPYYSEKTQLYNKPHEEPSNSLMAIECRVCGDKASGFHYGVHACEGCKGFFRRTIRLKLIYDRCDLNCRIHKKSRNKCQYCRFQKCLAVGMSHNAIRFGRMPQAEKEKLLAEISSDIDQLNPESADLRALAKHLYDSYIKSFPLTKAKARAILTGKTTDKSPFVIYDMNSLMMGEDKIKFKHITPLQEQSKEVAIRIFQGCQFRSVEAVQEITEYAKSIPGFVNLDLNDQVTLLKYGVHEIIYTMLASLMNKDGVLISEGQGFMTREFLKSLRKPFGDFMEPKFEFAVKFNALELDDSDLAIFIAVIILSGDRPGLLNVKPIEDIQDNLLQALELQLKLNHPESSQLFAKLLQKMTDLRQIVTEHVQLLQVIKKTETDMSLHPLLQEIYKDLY
Luciferin 4-monooxygenase (Photinus pyralis), sequence (P08659 whole entry, looked up): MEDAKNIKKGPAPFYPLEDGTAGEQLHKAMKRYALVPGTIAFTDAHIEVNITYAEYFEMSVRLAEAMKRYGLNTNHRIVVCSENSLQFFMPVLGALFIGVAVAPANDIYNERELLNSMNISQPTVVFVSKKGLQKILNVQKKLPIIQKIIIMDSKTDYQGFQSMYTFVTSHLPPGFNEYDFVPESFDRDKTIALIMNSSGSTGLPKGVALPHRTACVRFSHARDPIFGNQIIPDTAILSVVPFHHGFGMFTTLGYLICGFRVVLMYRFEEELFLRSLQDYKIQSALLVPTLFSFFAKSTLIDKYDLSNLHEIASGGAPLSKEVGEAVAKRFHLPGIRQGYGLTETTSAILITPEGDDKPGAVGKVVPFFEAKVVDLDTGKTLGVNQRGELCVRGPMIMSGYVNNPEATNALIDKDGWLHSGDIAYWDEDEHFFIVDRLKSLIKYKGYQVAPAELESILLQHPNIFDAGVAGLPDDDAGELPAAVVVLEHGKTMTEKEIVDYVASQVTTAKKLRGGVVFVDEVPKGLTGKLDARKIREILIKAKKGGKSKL
Thyroid hormone receptor beta (Homo sapiens), sequence (P10828 whole entry, looked up): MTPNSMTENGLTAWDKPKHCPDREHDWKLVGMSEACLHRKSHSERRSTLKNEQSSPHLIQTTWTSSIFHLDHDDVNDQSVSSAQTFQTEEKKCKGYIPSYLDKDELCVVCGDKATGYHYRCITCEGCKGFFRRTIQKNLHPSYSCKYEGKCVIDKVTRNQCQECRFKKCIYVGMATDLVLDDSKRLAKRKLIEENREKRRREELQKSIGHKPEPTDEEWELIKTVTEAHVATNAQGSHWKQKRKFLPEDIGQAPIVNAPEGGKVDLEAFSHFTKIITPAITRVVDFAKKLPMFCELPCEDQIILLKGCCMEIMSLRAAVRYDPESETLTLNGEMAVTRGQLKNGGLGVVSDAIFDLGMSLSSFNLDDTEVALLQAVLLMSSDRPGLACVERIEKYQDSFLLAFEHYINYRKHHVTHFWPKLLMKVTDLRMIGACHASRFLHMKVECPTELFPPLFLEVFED
Vitamin D3 receptor (Homo sapiens), sequence (P11473 whole entry, looked up): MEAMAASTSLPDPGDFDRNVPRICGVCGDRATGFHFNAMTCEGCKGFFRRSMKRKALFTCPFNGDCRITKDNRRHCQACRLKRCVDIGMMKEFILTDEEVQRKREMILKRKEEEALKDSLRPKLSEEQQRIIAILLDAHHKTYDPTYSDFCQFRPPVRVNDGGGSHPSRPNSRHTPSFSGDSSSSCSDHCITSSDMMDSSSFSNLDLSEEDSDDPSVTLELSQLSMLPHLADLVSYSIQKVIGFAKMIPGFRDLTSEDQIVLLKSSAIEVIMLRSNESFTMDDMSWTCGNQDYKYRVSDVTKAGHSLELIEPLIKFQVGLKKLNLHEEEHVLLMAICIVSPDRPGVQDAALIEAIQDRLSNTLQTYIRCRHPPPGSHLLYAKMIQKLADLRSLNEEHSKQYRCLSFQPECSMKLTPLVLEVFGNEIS
Retinoic acid receptor RXR-alpha (Homo sapiens), sequence (P19793 whole entry, looked up): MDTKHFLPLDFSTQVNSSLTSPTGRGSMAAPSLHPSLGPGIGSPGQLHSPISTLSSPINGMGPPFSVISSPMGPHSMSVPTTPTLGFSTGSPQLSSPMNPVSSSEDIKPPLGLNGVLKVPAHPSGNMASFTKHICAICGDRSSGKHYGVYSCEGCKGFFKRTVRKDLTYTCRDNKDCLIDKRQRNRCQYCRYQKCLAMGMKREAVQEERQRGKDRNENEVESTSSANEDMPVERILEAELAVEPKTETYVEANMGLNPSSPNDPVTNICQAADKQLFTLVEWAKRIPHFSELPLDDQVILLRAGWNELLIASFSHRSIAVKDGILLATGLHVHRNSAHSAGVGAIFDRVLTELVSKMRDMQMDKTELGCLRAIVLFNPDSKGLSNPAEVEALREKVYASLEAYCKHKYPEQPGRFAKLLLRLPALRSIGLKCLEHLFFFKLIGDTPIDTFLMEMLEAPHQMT

| Structure (SMILES) | Potency [1] | max response [2] | outcome [3] | outcome [4] | Potency [5] | outcome [6] | outcome [7] | max response [8] | outcome [9] | outcome [10] | max response [11] | max response [12] | activity change % (negative = inhibition) [13] | Potency [14] | Potency [15] | activation [16] | Potency [17] | activation [18] | Potency [19] | Potency [12] |
| --- | --- | --- | --- | --- | --- | --- | --- | --- | --- | --- | --- | --- | --- | --- | --- | --- | --- | --- | --- | --- |
| Cc1cn([C@H]2C=C[C@@H](CO)O2)c(=O)[nH]c1=O | inactive | 27.7% and 7.49% | inactive | inactive | inactive | inactive | inactive | -12.5% and -2.44% and -13% | inactive | inactive | -1.05% and 0.328% and -3.51% | 0.606% (inactive) and 10% (inactive) and 8.08% (inactive) | 3.32% (inactive) and -6.39% (inactive) | inactive | inactive | – | – | – | – | – |
| N[C@@H](Cc1c[nH]c2ccc(O)cc12)C(=O)O | – | 3.83% | inactive | inactive | inactive | inactive | inactive | -7.77% | inactive | – | 1.87% | 3.1% (inactive) | -8.63% (inactive) | – | inactive | -7.97% (inactive) | inactive | – | – | – |
| CN(Cc1cnc2nc(N)nc(N)c2n1)c1ccc(C(=O)N[C@@H](CCC(=O)O)C(=O)O)cc1 | – | – | – | – | 0.447 µM (active) | – | – | – | – | inactive | – | – | -21.4% (inactive) | inactive | inactive | – | inactive | 0.214% (inactive) | – | – |
| O=C(c1ccc(OCCN2CCCCC2)cc1)c1c(-c2ccc(O)cc2)sc2cc(O)ccc12 | – | – | – | – | 39.8 µM (active) | – | inactive | – | – | – | -24.2% | – | – | inactive | – | – | – | – | 39.8 µM (active) | 25.1 µM (active) |
| NCCS(=O)(=O)O | – | – | – | inactive | inactive | inactive | inactive | -14.9% | inactive | inactive | -6.13% | -0.744% (inactive) | -15.9% (inactive) | inactive | inactive | 1.42% (inactive) | inactive | – | inactive | – |
| Cc1cn([C@H]2C[C@H](N=[N+]=[N-])[C@@H](CO)O2)c(=O)[nH]c1=O | inactive | 16% | inactive | inactive | inactive | inactive | inactive | 27.7% and 12.8% | inactive | inactive | 15.5% and -2.05% | 5.84% (inactive) and -2.64% (inactive) | 5.41% (inactive) and 12% (inactive) | inactive | inactive | -3.02% (inactive) and 6.31% (inactive) | – | – | inactive | – |
| O=C(CCCN1CCC(O)(c2ccc(Cl)cc2)CC1)c1ccc(F)cc1 | inactive | – | – | inactive | inactive | – | – | -1.31% | inactive | inactive | 6.93% | -32.4% (inactive) | -36.9% (inactive) | inactive | inactive | -2.91% (inactive) | – | – | inactive | – |
